From ChEMBL document CHEMBL1157539, “Thousands of chemical starting points for antimalarial lead identification” (Nature, 2010)

Key:
Type in all cases: functional
Plasmodium falciparum [1] = experiment: GSK_TCMDC: Inhibition of Plasmodium falciparum 3D7 in whole red blood cells, using parasite LDH activity as an index of growth. Test compounds present at 2uM
Plasmodium falciparum [2] = experiment: GSK_TCMDC: Inhibition of Plasmodium falciparum Dd2 in whole red blood cells, using parasite LDH activity as an index of growth. Test compounds present at 2uM
HepG2 = experiment: GSK_TCMDC: Percent inhibition of human HepG2 cell line. Test compounds present at 10uM.

SMILES	Inhibition (Plasmodium falciparum [1]) [%]	Inhibition (Plasmodium falciparum [2]) [%]	Inhibition (HepG2) [%]
O=C1Nc2ccccc2/C1=N/NC(=S)N1CCOCC1	95	75	51
C[C@H](Cc1ccc(OCCCCOc2ccc(C[C@@H](C)NC[C@H](O)c3cccc(Cl)c3)cc2)cc1)NC[C@H](O)c1cccc(Cl)c1	100	92	68
O=C(Nc1cccc(-c2nn3ccccc3c2-c2ccnc(Nc3ccc(-c4cc[nH]n4)cc3)n2)c1)c1c(F)cccc1F	98	98	68
CCN(CCNC(=O)C1CCN(c2cc(-c3cccc(C)c3)ncn2)CC1)Cc1ccccc1	83	72	24
CN(C(=O)Nc1ccc(F)cc1)C1CCN(CCCCCNC(=O)/C=C/c2ccc(Cl)c(Cl)c2)CC1	89	0	38
COc1ccc(C=CC(=O)NC(=O)c2ccccc2OC(=O)c2ccccc2)cc1OC	87	90	12
COc1ccccc1Nc1nc(C)cc(NCc2ccc(-c3c(C)noc3C)cc2)n1	98	13	12
CC(=O)Nc1ccc(CNCCc2ccc(NC(=O)c3cc(Cl)cc(Cl)c3)cc2)cc1	100	31	10
CCCCCCC(C)c1cc(O)c2c(c1)OC(=O)CC2(CC)c1ccccn1.Cl (stereo not drawn)	100	0	15
CCCCCCN(CCCCCC)CC(O)c1c(OC)ccc2ccccc12.Cl (stereo not drawn)	100	100	18
CO/C(=C\C=C\c1cc2cc(Cl)c(Cl)cc2[nH]1)C(=O)NCC(C)(C)CN(C)C	81	27	35
